# PubChem BioAssay
# The source made the active and inactive calls.
# Columns and labels:
# [1] = system: Plasmodium falciparum Sir2 (PF13_0152, Sir2A); assay: Plasmodium falciparum Sir2A binding compounds – biochemical, small-molecule microarray, 635 nm fluorescence, primary screen (AID 1098); conditions: fluorescence 635 nm, higher = more signal;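 further: score merges spot fluorescence intensity with its signal-to-noise ratio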
# [2] = probe aDKK1 binding to arrayed compounds – biochemical, biotinylated probe, 635/667 nm fluorescence, primary screen (AID 1099); conditions: small-molecule microarray, higher = more signal;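 further: score merges 667nm spot fluorescence with signal to noise across triplicate slides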
# [3] = probe aCHRDL2 binding to arrayed compounds – biochemical, biotinylated probe, 635/667 nm fluorescence, primary screen (AID 1100); conditions: small-molecule microarray, higher = more signal
# [4] = change in splice reporter luminescence, either direction, cell-based, HEK293, spliceosome inhibition project, primary screen (AID 1101); conditions: HEK293 splicing luciferase reporter, 24 h, higher = more signal, called active from +8 up or from −8 down;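 further: HEK293 cells carrying a splicing-competent luciferase reporter gene; test concentration not given here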
# [5] = molecular target: Fibroblast growth factor 10 (Homo sapiens) (UniProt O15520); assay: compounds binding fibroblast growth factor 10 – biochemical, small-molecule microarray, 635 nm fluorescence, primary screen (AID 1102); conditions: FGF10 binding, fluorescence 635 nm, higher = more signal
# Fibroblast growth factor 10 (Homo sapiens), sequence (O15520 whole entry, looked up): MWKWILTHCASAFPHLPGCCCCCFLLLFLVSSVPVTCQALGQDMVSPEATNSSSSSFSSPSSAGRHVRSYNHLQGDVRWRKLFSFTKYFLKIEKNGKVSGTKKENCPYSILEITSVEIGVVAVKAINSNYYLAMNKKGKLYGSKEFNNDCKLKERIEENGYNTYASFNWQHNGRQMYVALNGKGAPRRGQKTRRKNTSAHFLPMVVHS
# [6] = system: glycogen synthase kinase-3 (GSK3A per assay name; protocol says GSK3B); assay: compounds binding glycogen synthase kinase-3 – biochemical, small-molecule microarray, 635 nm fluorescence, GSK3A, primary screen (AID 1103); conditions: fluorescence 635 nm, higher = more signal; further: the record names both GSK3A and GSK3B
# [7] = molecular target: Epidermal growth factor receptor (Homo sapiens) (UniProt P00533); assay: compounds binding epidermal growth factor receptor – biochemical, small-molecule microarray, 635 nm fluorescence, primary screen (AID 1104); conditions: EGFR binding, higher = more signal;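 further: score merges 667 nm emission intensity with spot signal to noise over triplicate slides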
# Epidermal growth factor receptor (Homo sapiens), sequence (P00533 whole entry, looked up): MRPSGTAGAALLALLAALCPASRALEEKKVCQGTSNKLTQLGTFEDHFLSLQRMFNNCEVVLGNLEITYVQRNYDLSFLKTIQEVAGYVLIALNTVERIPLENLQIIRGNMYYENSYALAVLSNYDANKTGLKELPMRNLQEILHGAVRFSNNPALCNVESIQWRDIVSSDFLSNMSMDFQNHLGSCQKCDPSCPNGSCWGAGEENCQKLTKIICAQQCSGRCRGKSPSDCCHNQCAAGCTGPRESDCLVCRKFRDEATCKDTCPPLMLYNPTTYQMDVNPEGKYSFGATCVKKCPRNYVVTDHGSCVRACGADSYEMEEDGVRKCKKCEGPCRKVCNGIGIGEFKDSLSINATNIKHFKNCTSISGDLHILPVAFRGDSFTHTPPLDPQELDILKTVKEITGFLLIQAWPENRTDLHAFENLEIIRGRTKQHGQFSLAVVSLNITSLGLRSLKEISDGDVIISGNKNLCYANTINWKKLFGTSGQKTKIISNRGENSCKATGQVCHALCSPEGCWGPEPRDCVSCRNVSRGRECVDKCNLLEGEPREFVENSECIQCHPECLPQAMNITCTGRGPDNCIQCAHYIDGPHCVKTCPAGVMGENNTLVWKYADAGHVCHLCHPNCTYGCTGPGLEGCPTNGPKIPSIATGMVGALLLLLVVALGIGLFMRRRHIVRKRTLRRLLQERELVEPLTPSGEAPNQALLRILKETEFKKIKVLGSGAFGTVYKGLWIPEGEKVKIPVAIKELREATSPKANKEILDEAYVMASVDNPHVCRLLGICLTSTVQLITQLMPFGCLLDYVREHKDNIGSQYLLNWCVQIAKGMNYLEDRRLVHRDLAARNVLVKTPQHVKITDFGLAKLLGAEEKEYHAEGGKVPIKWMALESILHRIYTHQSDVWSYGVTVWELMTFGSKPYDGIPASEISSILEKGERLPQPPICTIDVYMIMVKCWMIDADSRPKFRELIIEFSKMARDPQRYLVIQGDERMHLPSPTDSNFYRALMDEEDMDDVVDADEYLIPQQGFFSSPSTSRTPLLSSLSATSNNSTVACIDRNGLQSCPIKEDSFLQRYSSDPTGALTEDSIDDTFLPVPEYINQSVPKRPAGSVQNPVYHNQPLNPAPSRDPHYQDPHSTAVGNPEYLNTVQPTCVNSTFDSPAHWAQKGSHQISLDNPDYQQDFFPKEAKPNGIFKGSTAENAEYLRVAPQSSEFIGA
# [8] = molecular target: Follistatin-related protein 3 (Homo sapiens) (UniProt O95633); assay: compounds binding follistatin-related protein 3 – biochemical, small-molecule microarray, 635 nm fluorescence, primary screen (AID 1105); conditions: FSTL3 binding, higher = more signal;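 further: score merges emission near 667 nm and signal to noise per printed spot across three slides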
# Follistatin-related protein 3 (Homo sapiens), sequence (O95633 whole entry, looked up): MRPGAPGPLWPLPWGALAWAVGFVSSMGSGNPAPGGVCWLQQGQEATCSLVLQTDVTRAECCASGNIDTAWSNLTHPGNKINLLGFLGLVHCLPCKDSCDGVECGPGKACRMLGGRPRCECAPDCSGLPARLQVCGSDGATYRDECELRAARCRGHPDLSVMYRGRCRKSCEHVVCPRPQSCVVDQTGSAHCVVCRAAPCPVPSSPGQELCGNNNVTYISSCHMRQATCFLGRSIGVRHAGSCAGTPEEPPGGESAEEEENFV
# [9] = molecular target: Dickkopf-related protein 1 (Homo sapiens) (UniProt O94907); assay: small molecules binding DKK1 protein – biochemical, small-molecule microarray, 635 nm fluorescence scan, primary screen (AID 1106); conditions: higher = more signal;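 further: score merges emission near 667 nm with signal to noise over three replicate slides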
# Dickkopf-related protein 1 (Homo sapiens), sequence (O94907 whole entry, looked up): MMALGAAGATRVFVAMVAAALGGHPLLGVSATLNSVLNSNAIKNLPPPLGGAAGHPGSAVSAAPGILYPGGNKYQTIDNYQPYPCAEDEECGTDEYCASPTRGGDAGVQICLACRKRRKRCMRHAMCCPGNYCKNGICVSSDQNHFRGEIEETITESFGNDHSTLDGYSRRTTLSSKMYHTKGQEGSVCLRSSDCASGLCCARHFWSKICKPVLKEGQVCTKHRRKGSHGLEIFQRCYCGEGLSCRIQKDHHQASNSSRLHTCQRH
# [10] = system: Inhibin beta A chain (activin A); assay: small molecules binding activin A – biochemical, small-molecule microarray, 635 nm fluorescence scan, primary screen (AID 1107); conditions: INHBA, higher = more signal;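 further: mouse activin A protein probed at 4.33 µg/mL on printed slides; score merges bound-protein fluorescence near 667 nm with spot signal-to-noise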
# [11] = system: Human papillomavirus type 1a protein E7 (residues 44-93); assay: small molecules binding HPV E7 44-93 – biochemical, small-molecule microarray, residues 44-93, 635 nm fluorescence, primary screen (AID 1108); conditions: fluorescence 635 nm, higher = more signal;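 further: E7 fragment applied at 1 µg/mL in TBST for 1 h at 4 C; score combines spot fluorescence with its signal to noise ratio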
# [12] = hepatitis C replication reporter changes, two-sided – Huh7 cells, luciferase reporter, HCV replication inhibitor project, primary screen (AID 1109); conditions: Huh7 HCV replicon luciferase reporter, 48 h; higher = more signal;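 further: huh7 hepatoma cells harbouring a luciferase neomycin HCV replicon reporter; luciferase luminescence as measure of HCV replicon replication; test concentration not given here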
# [13] = molecular target: Left-right determination factor 2 (Homo sapiens) (UniProt O00292); assay: small molecules binding LEFTY2 protein – biochemical, small-molecule microarray, 635 nm fluorescence scan, primary screen (AID 1110); conditions: higher = more signal
# Left-right determination factor 2 (Homo sapiens), sequence (O00292 whole entry, looked up): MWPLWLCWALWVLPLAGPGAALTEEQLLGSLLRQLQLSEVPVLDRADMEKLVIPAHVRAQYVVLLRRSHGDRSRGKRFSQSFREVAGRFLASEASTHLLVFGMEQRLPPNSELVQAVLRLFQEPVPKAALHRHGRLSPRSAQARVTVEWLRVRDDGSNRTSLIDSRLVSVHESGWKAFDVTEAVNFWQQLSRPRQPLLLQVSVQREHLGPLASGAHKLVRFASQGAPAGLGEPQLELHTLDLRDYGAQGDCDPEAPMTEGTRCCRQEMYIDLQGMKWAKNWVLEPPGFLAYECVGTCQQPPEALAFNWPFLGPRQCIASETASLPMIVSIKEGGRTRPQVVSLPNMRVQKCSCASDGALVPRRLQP
# [14] = molecular target: Calmodulin-1 (Homo sapiens) (UniProt P0DP23); assay: small molecules binding calmodulin-1 with EGTA – biochemical, small-molecule microarray, Cy5-labelled CALM1, profiling panel (AID 1111); conditions: Cy5-CALM1 binding fluorescence, higher = more signal;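 further: labelled calmodulin applied in Tris saline Tween buffer holding calcium plus EGTA and DTT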
# [15] = molecular target: Calmodulin-1 (Homo sapiens) (UniProt P0DP23); assay: small molecules binding Ca-loaded calmodulin-1 – biochemical, small-molecule microarray, Cy5-labelled CALM1, plus calcium, artefact control for SMM control-protein annotation, profiling panel (AID 1112); conditions: Cy5-CALM1 binding fluorescence, higher = more signal;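 further: score merges spot fluorescence with signal to noise from triplicate slides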
# [16] = probe aWnt5a binding to arrayed compounds – biochemical, biotinylated probe, 635/667 nm fluorescence, primary screen (AID 1113); conditions: small-molecule microarray, higher = more signal;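 further: score merges 667 nm fluorescence intensity with signal-to-noise per printed feature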
# [17] = probe aShh binding to arrayed compounds – biochemical, biotinylated probe, 635/667 nm fluorescence, primary screen (AID 1114); conditions: small-molecule microarray, higher = more signal;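 further: probe is biotin-labelled aShh protein from a stem cell growth factor screen; measures binding of labelled protein to compounds printed on the slide; score merges feature fluorescence at 667 nm with signal-to-noise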
# [18] = probe aNog binding to arrayed compounds – biochemical, biotinylated probe, 635/667 nm fluorescence, primary screen (AID 1115); conditions: small-molecule microarray, higher = more signal;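 further: probe is biotinylated aNog protein used at 0.15 µg/mL for 1 h at 4 C; z-score combines 667 nm fluorescence of each spot with its signal to noise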
# [19] = molecular target: Torsin-1A-interacting protein 1 (Homo sapiens) (UniProt Q5JTV8); assay: compound microarray binding of lysate hLAP1 – cell lysate, small-molecule microarray, COS7 lysate, 635/667 nm fluorescence, primary screen (AID 1116); conditions: 635 nm fluorescence, higher = more signal
# Torsin-1A-interacting protein 1 (Homo sapiens), sequence (Q5JTV8 whole entry, looked up): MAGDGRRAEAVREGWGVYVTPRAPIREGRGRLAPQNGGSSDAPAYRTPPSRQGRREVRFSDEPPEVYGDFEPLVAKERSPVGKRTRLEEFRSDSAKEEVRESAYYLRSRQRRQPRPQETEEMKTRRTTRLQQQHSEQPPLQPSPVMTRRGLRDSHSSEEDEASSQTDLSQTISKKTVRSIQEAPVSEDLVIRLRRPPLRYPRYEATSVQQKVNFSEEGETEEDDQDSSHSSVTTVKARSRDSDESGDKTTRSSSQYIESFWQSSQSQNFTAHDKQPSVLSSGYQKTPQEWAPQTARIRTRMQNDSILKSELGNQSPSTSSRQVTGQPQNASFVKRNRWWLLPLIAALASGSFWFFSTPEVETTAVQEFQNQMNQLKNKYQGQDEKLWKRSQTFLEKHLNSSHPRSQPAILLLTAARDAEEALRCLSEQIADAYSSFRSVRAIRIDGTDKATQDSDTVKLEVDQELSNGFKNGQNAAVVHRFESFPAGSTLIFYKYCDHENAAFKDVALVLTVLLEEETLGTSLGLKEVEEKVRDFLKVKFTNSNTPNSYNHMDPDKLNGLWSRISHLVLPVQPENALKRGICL
# [20] = molecular target: Alpha-bungarotoxin (Bungarus multicinctus) (UniProt P60615); assay: compounds binding labelled alpha-BTX control protein – biochemical, small-molecule microarray, Alexa647 label, 635/667 nm fluorescence, artefact control for SMM control protein annotation, profiling panel (AID 1117); conditions: alpha-BTX-A647 binding fluorescence, higher = more signal
# Alpha-bungarotoxin (Bungarus multicinctus), sequence (P60615 whole entry, looked up): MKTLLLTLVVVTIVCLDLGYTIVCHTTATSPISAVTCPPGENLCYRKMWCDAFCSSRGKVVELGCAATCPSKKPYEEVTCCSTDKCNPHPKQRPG
SMILES,composite z-score [1],composite z-score [2],composite z-score [3],z-score [4],composite z-score [5],composite z-score [6],composite z-score [7],composite z-score [8],composite z-score [9],composite z-score [10],composite z-score [11],z-score [12],composite z-score [13],composite z-score [14],composite z-score [15],composite z-score [16],composite z-score [17],composite z-score [18],composite z-score [19],composite z-score [20]
Cc1ccc(S[C@]2(C(=O)NC3CC3)CC(=O)N(C3Cc4ccccc4C3)[C@@H]2c2ccc(CO)cc2)cc1,1.65,0.245,0.806,-0.983 (inactive),-0.451,-0.15,-0.876,-0.809,-1.02,-0.139,1.27,-1.08,-1.7,-0.0137,0.0662,-0.258,-0.154,0.354,0.439,-0.441
COC(=O)c1c(CC[C@@H](CO)NC(=O)N[C@H](Cn2cc(Cc3ccccc3)nn2)C(C)C)oc(C(C)=O)c1C(=O)OC,0.751,-0.195,-0.457,-0.781 (inactive),1.16,0.544,-0.172,0.678,0.857,0.509,0.712,-0.0084,0.637,-0.279,-0.573,-0.18,0.288,-0.143,0.223,0.882
CCOC(=O)[C@H]1C/C=C/C[C@H](C(=O)OCC)C(=O)O[C@H]2[C@@H](OC)O[C@H](CO)[C@@H](OC(=O)Nc3ccc(C#N)cc3)[C@@H]2OC1=O,0.859,-0.114,0.0682,-2.6 (inactive),0.322,-0.0841,-0.226,0.413,-0.255,0.189,-0.324,-3.6,-0.0147,0.917,0.148,-0.124,0.0062,-0.113,1.63,-0.253
C=CC[C@]1(C(=O)NCCCOC)N=C(c2ccc(OCCCO)cc2)O[C@H]1c1ccccc1N=[N+]=[N-],1.65,-0.188,0.658,-0.885 (inactive),1.44,0.746,-0.223,0.348,-0.516,1.29,1.05,-0.682,-0.338,2.08,0.312,0.191,0.535,1.8,1.47,0.928
CN1C(=O)C2C=CC(C(O)c3ccccc3)N(Nc3ccccc3)C2C1=O (stereo not given),1.54,0.754,1.13,1.03 (inactive),-0.678,-0.415,-1.32,-0.674,-1.22,0.918,-0.265,0.773,-1.52,0.253,-0.143,-0.0758,-0.0813,-0.448,-0.454,0.201
CCCC[C@@H]1C[C@H]1[C@@H](NC(=O)c1ccco1)c1ccc(Cl)cc1,0.428,0.807,1.03,-0.659 (inactive),0.438,1.15,-0.0272,0.0636,0.461,0.89,1.28,-2.37,0.232,1.68,1.1,-0.0125,0.336,0.314,1.4,1.33
CCOC(=O)C1=CCC(c2ccc(C)cc2)N(S(=O)(=O)c2ccc(C)cc2)C1 (stereo not given),0.751,0.524,0.845,-0.688 (inactive),0.129,0.301,-0.136,0.058,0.0296,1.42,1.12,-0.905,0.175,0.367,0.172,-0.0226,-0.0977,0.542,0.81,1.15
O=C1c2ccccc2[C@](Cc2ccccc2I)(C(=O)NC2CC2)[C@H](c2ccc(CO)cc2)N1Cc1ccccc1,0.701,-0.145,0.693,-0.0921 (inactive),0.409,-0.0685,-0.375,-0.117,-0.112,0.0183,0.742,-0.701,-0.346,0.438,0.0099,-0.101,0.234,0.099,0.711,0.832
CCCCCN1CC=CC23O[C@@H]4/C=C\CCCOC(=O)C4[C@H]2C(=O)N(C(CO)C(C)C)[C@@H]3C1=O (stereo not given in full),1.24,-0.248,-0.0212,-0.455 (inactive),0.0758,-0.949,-0.637,-0.188,-0.148,1.05,-0.453,0.568,-0.358,-0.33,-0.272,-0.0107,-0.416,-0.158,0.174,-0.0063
O=C1NCC(=O)N2[C@@H]1C[C@@H](C(=O)O)[C@H]2c1cccc(OCCO)c1,2.28,3.06,1.73,0.45 (inactive),1.38,1.38,1.96,1.66,2.56,1.74,1.57,0.19,1.68,2.17,1.1,1.38,3.13,3.62,4.92,2.04
O=C1c2ccccc2[C@@]2(Cc3ccccc3N(CC(F)(F)F)C2=O)[C@H](c2ccc(CO)cc2)N1Cc1ccccc1Cl,0.0888,-0.237,-0.524,-0.311 (inactive),0.466,0.612,0.509,0.725,0.558,0.531,0.265,0.078,0.547,-0.146,-0.684,-0.166,-0.17,-0.282,0.156,0.287
